# Among all 11,000 compounds or so, about 310 (2.8%) were called active. No stated cut-off is given here; in the data, active means activity change below about -85%; inactive means the rest. The full list was thinned out, with actives kept by preference.
# Test system: intestinal alkaline phosphatase [Mus musculus]
# Assay: mouse intestinal phosphatase enzyme activation – biochemical, luminescence, single concentration, confirmation (AID 434970)
# Settings: purified mouse IAP, CDP-Star luminescence, 30 min, at 10 µM; activation factor: measured here: IAP activation factor, stronger effect = higher value; activity change, negative = activation: stronger effect = lower value
Compound,activation factor,"activity change, negative = activation"
COCCOC(=O)c1c(C)n(C)c2ccc(OC(=O)C3CC3)cc12,1.07,-7.45% (inactive)
C[C@H](CO)N1C[C@H](C)[C@@H](CN(C)C(=O)Nc2ccc(C(F)(F)F)cc2)Oc2ccc(NC(=O)Nc3ccccc3)cc2C1=O,1.71,-71.5% (inactive)
CCOC(=O)c1ccc(NC(=O)c2ccc3c(c2)OCO3)cc1,0.959,4.1% (inactive)
Cc1ccc(NC(=S)NCc2ccccc2)cc1S(=O)(=O)N1CCCCC1,2.87,-187% (active)
Cc1ccc(N/C(N)=N/c2nc(C)cc(N3CCCCC3)n2)c(C)c1,4.22,-322% (active)
CC(O)c1cccc(NC(=O)Nc2cccc(NC(=O)Nc3cccc(C(C)O)c3)c2)c1 (stereo not given),1.89,-88.9% (active)
CCCN=C1N(CC)C[C@@H]2[C@@H]3C(=O)N(Cc4ccccc4)C(=O)[C@@H]3[C@](Cc3ccccc3)(C(=O)OC)N12,1.07,-7.35% (inactive)
Cc1nn(C/C(C#N)=N\O)c(C)[n+]1N,0.961,3.9% (inactive)
Cc1ccc(NC(=O)NCCCc2ccccc2)cc1,1.29,-28.6% (inactive)
CC[C@]12c3[nH]c4cc(CCC(=O)N(C)C)ccc4c3CCN1C(=O)[C@@H](CC(=O)NCCCN(C)C)C[C@@H]2C(=O)N1CCN(C(=O)C2CC2)CC1,1.05,-4.6% (inactive)
CC1OC23CCCCC2C(C#N)(C(=N)O3)C1(C#N)C#N (stereo not given),0.959,4.1% (inactive)
COc1ccc(CCNC(=O)CC2COc3ccccc3O2)cc1OC (stereo not given),1.06,-5.55% (inactive)
C#CCOCCOCCOCCNc1nc(N2CCN(C(=O)CCCCCCCCCCNC(=O)[C@H](CCCCN)n3cc(CCCC(=O)O)nn3)CC2)nc(N2CCN(C(=O)CCCCCCCCCCNC(=O)[C@H](CCCN=C(N)N)n3cc(C[C@@H](C)CC)nn3)CC2)n1,2.67,-167% (active)
CC[C@@H]1C(c2cccc(C)c2)=NN(c2ccccc2)[C@H]1C(=O)N1CCOC1=O,1.14,-14.2% (inactive)
O=C(Nc1ccc(F)c(Cl)c1)C1CC(=O)n2c(nc3ccccc32)N1 (stereo not given),2.42,-142% (active)
CCn1c(SCC(=O)Nc2nccs2)nnc1-c1cc2cccc(OC)c2o1,0.881,11.9% (inactive)
O=C(c1ccco1)N1CCN(CC(O)Cn2c3ccccc3c3ccccc32)CC1 (stereo not given),0.97,2.95% (inactive)
C#CCOCCOCCOCCNc1nc(N2CCN(C(=O)CCCCCCCCCCNC(=O)Cn3cc(C[C@@H](C)O)nn3)CC2)nc(N2CCN(C(=O)CCCCCCCCCCNC(=O)[C@@H]([C@H](C)CC)n3cc(CCCCCN)nn3)CC2)n1,5.59,-459% (active)
OC[C@@H]1[C@@H](c2ccc(Cl)cc2)C(c2ccccc2)=NN1c1ccccc1,1.77,-76.8% (inactive)
COc1cc2c(cc1OC)[C@@H](NC(=O)COc1ccccc1)[C@H](OCc1ccccc1)C2,1.07,-6.55% (inactive)

Compound,activation factor,"activity change, negative = activation"
COC(=O)c1ccc(NC(=S)NC2CCc3ccccc32)cc1 (stereo not given),1.51,-50.8% (inactive)
O=c1ccc(NS(=O)(=O)c2ccc(Cl)cc2)cn1Cc1ccc(Cl)c(Cl)c1,0.948,5.2% (inactive)
COc1cccc(NC(=O)NCCCSC2CCCCC2)c1,1.68,-67.6% (inactive)
Cc1ccc(NC(=O)Nc2cc(S(=O)(=O)N(C)C)ccc2C)cc1,1.84,-83.7% (inactive)
COC(=O)[C@H](Cc1ccc(O)cc1)NC(=O)Cn1cnc2c(NCc3ccccc3)ncnc21,1.08,-8.5% (inactive)
COc1ccc(C2/C=C\CN(C(=O)OCC3c4ccccc4-c4ccccc43)CC(=O)N2Cc2cccc(F)c2)cc1 (stereo not given),1.1,-10.4% (inactive)
O=C(Nc1cccc(-c2cccc(Cl)c2)c1)C1CCN(Cc2ccc(CO)o2)CC1,2.61,-161% (active)
O=C(OCn1nnc2ccccc2c1=O)C1CCN(S(=O)(=O)c2cccs2)CC1,0.919,8.05% (inactive)
Cc1cc(NC(=O)Nc2ccc(Cl)cc2)n(-c2ccccc2)n1,2.07,-107% (active)
CC(C)c1ccc(NC(=O)C(c2ccccc2)N2CC(=O)Nc3ccccc32)cc1 (stereo not given),1.24,-23.8% (inactive)
COc1ccccc1C(CC(=O)Nc1ccc(Cl)cc1)c1ccc(OC(C)C)cc1 (stereo not given),1.91,-90.9% (active)
COc1ccc(S(=O)(=O)Nc2ccccc2)cc1OC,0.947,5.35% (inactive)
C[C@H](CO)N1C[C@H](C)[C@@H](CN(C)C(=O)NC2CCCCC2)Oc2ccc(NC(=O)Nc3ccccc3)cc2C1=O,2,-99.6% (active)
C=CCNC(=O)c1nc2ccccc2s1,0.92,8% (inactive)
N[C@@H](Cc1ccccc1)c1nnc2sc(SCc3ccccc3)nn12,0.972,2.75% (inactive)
CCCc1[nH]nc2c1C(Cc1ccccc1)C(C#N)=C(N)O2 (stereo not given),0.921,7.85% (inactive)
O=C(Nc1ccc(OC(F)F)cc1)Nc1cccc(C(F)(F)F)c1,1.99,-99.2% (active)
Cc1oc(-c2ccccc2F)nc1CN1CCC(C(=O)NC2CCCc3ccccc32)CC1 (stereo not given),1.12,-12.4% (inactive)
O=C(c1ccc[nH]1)N1O[C@@H]2C=C[C@H]1C2,0.951,4.9% (inactive)
O=C(CCCOc1ccccc1)Nc1nnc(C2CCCO2)s1 (stereo not given),1.01,-1.15% (inactive)
